# Experimental data as given in the supplement of paper PMC12645437, “Orthogonal IMiD-Degron Pairs Induce Selective Protein Degradation in Cells” (ACS Chemical Biology, 2025).
# Over roughly 8,300 sequences, “log2 fold change of degron read counts, EGFP-low vs EGFP+ sorted cells (limma voom), compound-induced degradation” has its median near -1.1; the highest 2% begin near 3.2. This excerpt belongs to a sample that is enriched for the highest values.
# Target: T1, CRBN, Q96SW2
# T1 chain: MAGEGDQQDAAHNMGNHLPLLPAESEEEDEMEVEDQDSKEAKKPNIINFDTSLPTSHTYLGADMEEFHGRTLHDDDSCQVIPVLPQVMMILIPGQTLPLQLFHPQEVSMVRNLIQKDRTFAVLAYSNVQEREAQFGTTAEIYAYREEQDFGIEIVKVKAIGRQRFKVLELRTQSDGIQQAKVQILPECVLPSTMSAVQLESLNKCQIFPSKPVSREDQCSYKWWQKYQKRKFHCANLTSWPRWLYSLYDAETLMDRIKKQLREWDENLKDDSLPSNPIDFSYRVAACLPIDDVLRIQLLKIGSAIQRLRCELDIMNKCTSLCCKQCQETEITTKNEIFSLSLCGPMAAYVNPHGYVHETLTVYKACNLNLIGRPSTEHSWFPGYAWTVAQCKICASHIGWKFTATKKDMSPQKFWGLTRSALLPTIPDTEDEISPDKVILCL
# Assay: log2 fold change of degron read counts, EGFP-low vs EGFP+ sorted cells (limma voom), compound-induced degradation; higher = more compound-induced degradation of the degron-EGFP fusion; degrons are variants of IKZF1/3 zinc finger 2; compound dose not given here
# Settings: Jurkat, 18 h
# [1] = compound: compound 19 (5-tert-butyl-thalidomide)
# [2] = compound: compound 22 (5-morpholino-thalidomide)
# [3] = compound: compound 33 (diphenyl IMiD analogue)
# 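Further: pooled lentiviral library of zinc finger degron-EGFP fusions in mCherry-positive Jurkat cells, FACS-sorted after compound exposure, with degron abundance counted by next-generation sequencing.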
Sequence,log2 fold change of degron read counts [1],log2 fold change of degron read counts [2],log2 fold change of degron read counts [3],log2 fold change of degron read counts (compound: thalidomide)
"LHCNQCGFWCTQKGNLLRHIKL [46L_47H_49N_50Q_52G_53F_54W_55C_67L_, Q9UKT9]",-0.827,-1.3,-1.08,-0.88
"FRCPICGHHFTQKGNLLRHIKL [46F_47R_49P_50I_52G_53H_54H_55F_67L_, Q9UKT9]",-2.39,-2.52,-1.52,-1.56
"FSCEICGANFTQKGNLLRHIKL [46F_47S_49E_50I_52G_53A_54N_55F_67L_, Q9UKT9]",2.11,1.59,1.31,0.441
"FLCEICGANFTQKGNLLRHIKL [46F_47L_49E_50I_52G_53A_54N_55F_67L_, Q9UKT9]",0.58,-0.667,1.21,1.75
"FGCEICGANFTQKGNLLRHIKL [46F_47G_49E_50I_52G_53A_54N_55F_67L_, Q9UKT9]",1.01,0.765,1.12,0.771
"FFCEICGANFTQKGNLLRHIKL [46F_47F_49E_50I_52G_53A_54N_55F_67L_, Q9UKT9]",3.08,3.63,1.75,1.6
"FYCEICGANFTQKGNLLRHIKL [46F_47Y_49E_50I_52G_53A_54N_55F_67L_, Q9UKT9]",3.74,3.68,2.63,1.54
"FQCEICGANFTQKGNLLRHIKL [46F_47Q_49E_50I_52G_53A_54N_55F_67L_, Q9UKT9]",0.735,1.47,1.94,3.59
"FWCEICGANFTQKGNLLRHIKL [46F_47W_49E_50I_52G_53A_54N_55F_67L_, Q9UKT9]",3.41,3.78,2.28,1.57
"FNCEICGANFTQKGNLLRHIKL [46F_47N_49E_50I_52G_53A_54N_55F_67L_, Q9UKT9]",2.42,0.457,-0.158,-0.463
"FACEICGANFTQKGNLLRHIKL [46F_47A_49E_50I_52G_53A_54N_55F_67L_, Q9UKT9]",2.93,1.89,1.07,0.575
"FKCEICGANFTQKGNLLRHIKL [46F_47K_49E_50I_52G_53A_54N_55F_67L_, Q9UKT9]",-1.06,-1.95,-2.41,-0.806
"FECEICGANFTQKGNLLRHIKL [46F_47E_49E_50I_52G_53A_54N_55F_67L_, Q9UKT9]",0.0673,-1.05,2.35,2.43
"FTCEICGANFTQKGNLLRHIKL [46F_47T_49E_50I_52G_53A_54N_55F_67L_, Q9UKT9]",0.227,1.78,1.46,2.43
"FCCEQCGAMFTQKGNLLRHIKL [46F_47C_49E_50Q_52G_53A_54M_55F_67L_, Q9UKT9]",-1.3,-2.03,-0.276,-1.41
"FHCNVCGARFTQKGNLLRHIKL [46F_47H_49N_50V_52G_53A_54R_55F_67L_, Q9UKT9]",0.139,-0.199,-0.986,-1.05
"LNCPICGFLCTQKGNLLRHIKL [46L_47N_49P_50I_52G_53F_54L_55C_67L_, Q9UKT9]",-0.106,0.152,0.208,0.391
"FQCSVCGHDFTQKGNLLRHIKL [46F_47Q_49S_50V_52G_53H_54D_55F_67L_, Q9UKT9]",-3.43,-3.8,-3.18,-3.17
"FICNQCGHFFTQKGNLLRHIKL [46F_47I_49N_50Q_52G_53H_54F_55F_67L_, Q9UKT9]",-2.52,-2.59,-2.06,-2.52
"FKCEICGHFFTQKGNLLRHIKL [46F_47K_49E_50I_52G_53H_54F_55F_67L_, Q9UKT9]",-2.55,-2.68,-2.97,-2.85
"FQCNVCGACFTQKGNLLRHIKL [46F_47Q_49N_50V_52G_53A_54C_55F_67L_, Q9UKT9]",-1.23,0.797,0.868,3.21
"LFCPICGFKCTQKGNLLRHIKL [46L_47F_49P_50I_52G_53F_54K_55C_67L_, Q9UKT9]",2.81,2.98,1.2,1.42
"LGCPICGFKCTQKGNLLRHIKL [46L_47G_49P_50I_52G_53F_54K_55C_67L_, Q9UKT9]",3.67,1.98,-0.000486,1.27
"LRCPICGFKCTQKGNLLRHIKL [46L_47R_49P_50I_52G_53F_54K_55C_67L_, Q9UKT9]",-0.023,-0.151,0.993,1.4
"LVCPICGFKCTQKGNLLRHIKL [46L_47V_49P_50I_52G_53F_54K_55C_67L_, Q9UKT9]",0.655,2.13,0.489,2.78
"LHCPICGFKCTQKGNLLRHIKL [46L_47H_49P_50I_52G_53F_54K_55C_67L_, Q9UKT9]",2.19,2.18,1.15,1.4
"LQCPICGFKCTQKGNLLRHIKL [46L_47Q_49P_50I_52G_53F_54K_55C_67L_, Q9UKT9]",0.793,2.43,0.554,3.4
"LDCPICGFKCTQKGNLLRHIKL [46L_47D_49P_50I_52G_53F_54K_55C_67L_, Q9UKT9]",0.605,0.0419,-0.53,2.02
"LECPICGFKCTQKGNLLRHIKL [46L_47E_49P_50I_52G_53F_54K_55C_67L_, Q9UKT9]",0.756,-0.257,0.961,3.26
"LSCPICGFKCTQKGNLLRHIKL [46L_47S_49P_50I_52G_53F_54K_55C_67L_, Q9UKT9]",2.15,1.87,0.118,1.77
